Our source for the binding signal values is article PMC7862700, “An all-to-all approach to the identification of sequence-specific readers for epigenetic DNA modifications on cytosine”.

Test in all cases: DAPPL (digital affinity profiling via proximity ligation, sequencing); 10 mM Tris-HCl pH 7.5, 50 mM NaCl, 1 mM DTT, 4% glycerol, room temperature, 30 min; GST-TFs on glutathione beads, 16-mer random dsDNA library, 0.1% formaldehyde crosslink after washing; high values mean tight binding
Conditions in all cases: protein: recombinant; tags: N-terminal GST; dsDNA, one strand shown

The target of experiment [1] is T1, FLI1 (Homo sapiens, UniProt Q01543 1-452).
T1 sequence: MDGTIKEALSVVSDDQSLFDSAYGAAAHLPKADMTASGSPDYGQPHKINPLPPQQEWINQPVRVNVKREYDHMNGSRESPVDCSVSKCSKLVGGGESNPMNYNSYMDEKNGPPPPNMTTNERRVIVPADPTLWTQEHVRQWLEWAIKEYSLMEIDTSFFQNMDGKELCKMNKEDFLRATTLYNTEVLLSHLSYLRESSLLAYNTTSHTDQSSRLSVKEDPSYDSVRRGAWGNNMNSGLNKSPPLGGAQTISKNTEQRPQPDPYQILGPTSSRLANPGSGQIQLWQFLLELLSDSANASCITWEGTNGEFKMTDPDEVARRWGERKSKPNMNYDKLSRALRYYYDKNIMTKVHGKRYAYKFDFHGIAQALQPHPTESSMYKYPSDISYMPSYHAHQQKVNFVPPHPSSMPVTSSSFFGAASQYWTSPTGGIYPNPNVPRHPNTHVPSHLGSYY
Summed up:
(§1)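 Sequencing on an Illumina NextSeq500 followed washing, crosslinking with 0.1% formaldehyde, proximity ligation (BsaI/T4 ligase, 1 h, 37 °C) and PCR amplification of pools that had been incubated for 30 min at room temperature with 200 nmole of a random double-stranded 16-mer DNA library in Tris/NaCl/DTT/glycerol buffer. Each pool held DNA-barcoded human transcription factors, expressed in yeast as GST fusions and captured on glutathione beads, plus a tag-only sample. Binding signal is a hexamer's read frequency for a factor divided by its frequency in the tag-only sample.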

For experiment [2], the target named is T2, ELK1 (Homo sapiens, UniProt P19419 1-428).
T2 sequence: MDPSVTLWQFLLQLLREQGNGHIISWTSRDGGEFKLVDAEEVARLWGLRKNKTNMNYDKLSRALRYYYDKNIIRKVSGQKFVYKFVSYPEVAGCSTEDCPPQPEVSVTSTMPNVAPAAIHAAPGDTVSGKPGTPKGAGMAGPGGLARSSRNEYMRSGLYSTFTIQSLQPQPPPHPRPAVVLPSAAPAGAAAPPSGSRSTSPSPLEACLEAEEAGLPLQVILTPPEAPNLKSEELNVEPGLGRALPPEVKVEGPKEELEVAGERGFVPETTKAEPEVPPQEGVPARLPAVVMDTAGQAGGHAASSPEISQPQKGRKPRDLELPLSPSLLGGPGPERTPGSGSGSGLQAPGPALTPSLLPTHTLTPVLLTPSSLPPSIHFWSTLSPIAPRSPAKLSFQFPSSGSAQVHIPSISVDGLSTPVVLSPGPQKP
Summed up: as §1

Experiment [3] concerns the target T3, GABPA (Homo sapiens, UniProt Q06546 1-454).
T3 sequence: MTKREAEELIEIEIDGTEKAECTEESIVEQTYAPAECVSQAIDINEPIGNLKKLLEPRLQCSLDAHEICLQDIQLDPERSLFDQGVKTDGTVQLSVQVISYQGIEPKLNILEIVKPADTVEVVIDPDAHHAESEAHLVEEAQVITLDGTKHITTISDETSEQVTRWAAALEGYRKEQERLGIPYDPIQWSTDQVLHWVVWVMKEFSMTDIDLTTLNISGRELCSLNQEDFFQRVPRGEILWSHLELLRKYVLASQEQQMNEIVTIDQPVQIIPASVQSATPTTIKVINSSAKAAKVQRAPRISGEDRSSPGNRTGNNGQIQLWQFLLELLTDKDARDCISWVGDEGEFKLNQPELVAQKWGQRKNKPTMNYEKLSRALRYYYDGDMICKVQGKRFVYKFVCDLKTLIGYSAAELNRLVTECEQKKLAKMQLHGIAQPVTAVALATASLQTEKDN
The method in brief: as §1

Experiment [4] concerns the target T4, ERG (Homo sapiens, UniProt P11308 1-479).
T4 sequence: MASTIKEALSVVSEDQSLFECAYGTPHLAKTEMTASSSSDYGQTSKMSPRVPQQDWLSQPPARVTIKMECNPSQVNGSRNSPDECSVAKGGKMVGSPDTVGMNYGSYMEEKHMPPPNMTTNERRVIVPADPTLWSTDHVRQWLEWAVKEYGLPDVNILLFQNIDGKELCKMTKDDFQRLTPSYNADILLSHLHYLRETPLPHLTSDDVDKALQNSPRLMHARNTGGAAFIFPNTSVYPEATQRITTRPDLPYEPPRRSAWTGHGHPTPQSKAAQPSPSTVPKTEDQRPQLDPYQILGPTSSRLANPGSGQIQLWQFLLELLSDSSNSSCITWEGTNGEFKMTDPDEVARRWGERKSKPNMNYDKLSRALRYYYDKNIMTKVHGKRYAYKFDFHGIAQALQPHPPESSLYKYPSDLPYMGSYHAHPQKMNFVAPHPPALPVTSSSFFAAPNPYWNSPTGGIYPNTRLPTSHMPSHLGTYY
Summed up:
as §1

The target in experiment [5] is ELF1 (Homo sapiens, UniProt P32519 1-619). The method in brief: as §1
Experiment [6] addresses T5, EHF (Homo sapiens, UniProt Q9NZC4 1-300).
T5 sequence: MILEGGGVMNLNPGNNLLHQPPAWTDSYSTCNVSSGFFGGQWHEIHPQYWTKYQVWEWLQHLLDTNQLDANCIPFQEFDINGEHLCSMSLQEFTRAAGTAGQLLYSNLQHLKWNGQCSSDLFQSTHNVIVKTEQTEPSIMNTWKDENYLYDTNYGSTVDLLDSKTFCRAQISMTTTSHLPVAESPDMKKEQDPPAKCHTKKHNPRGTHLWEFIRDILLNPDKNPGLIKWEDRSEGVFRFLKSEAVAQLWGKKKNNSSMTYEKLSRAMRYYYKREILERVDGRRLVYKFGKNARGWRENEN
The method in brief: as §1

Experiment [7] addresses SPI1 (Homo sapiens, UniProt P17947 1-270). The method in brief:
as §1

Experiment [8] deals with SPIB (Homo sapiens, UniProt Q01892 1-262). The method in brief: as §1
Experiment [9] deals with T6, ELK3 (Homo sapiens, UniProt P41970 1-407).
T6 sequence: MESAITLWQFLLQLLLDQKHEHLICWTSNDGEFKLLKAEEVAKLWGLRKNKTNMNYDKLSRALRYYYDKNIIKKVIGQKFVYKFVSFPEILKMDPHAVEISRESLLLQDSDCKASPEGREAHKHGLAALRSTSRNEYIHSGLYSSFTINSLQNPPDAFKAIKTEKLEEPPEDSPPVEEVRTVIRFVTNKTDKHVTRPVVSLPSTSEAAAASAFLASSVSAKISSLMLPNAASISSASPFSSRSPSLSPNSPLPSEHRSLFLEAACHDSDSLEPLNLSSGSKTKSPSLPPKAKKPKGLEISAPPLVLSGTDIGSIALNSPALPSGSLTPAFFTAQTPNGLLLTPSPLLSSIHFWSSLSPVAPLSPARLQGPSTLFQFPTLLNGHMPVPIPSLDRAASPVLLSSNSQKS
The method in brief: as §1

ELF1, sequence (P32519 whole entry): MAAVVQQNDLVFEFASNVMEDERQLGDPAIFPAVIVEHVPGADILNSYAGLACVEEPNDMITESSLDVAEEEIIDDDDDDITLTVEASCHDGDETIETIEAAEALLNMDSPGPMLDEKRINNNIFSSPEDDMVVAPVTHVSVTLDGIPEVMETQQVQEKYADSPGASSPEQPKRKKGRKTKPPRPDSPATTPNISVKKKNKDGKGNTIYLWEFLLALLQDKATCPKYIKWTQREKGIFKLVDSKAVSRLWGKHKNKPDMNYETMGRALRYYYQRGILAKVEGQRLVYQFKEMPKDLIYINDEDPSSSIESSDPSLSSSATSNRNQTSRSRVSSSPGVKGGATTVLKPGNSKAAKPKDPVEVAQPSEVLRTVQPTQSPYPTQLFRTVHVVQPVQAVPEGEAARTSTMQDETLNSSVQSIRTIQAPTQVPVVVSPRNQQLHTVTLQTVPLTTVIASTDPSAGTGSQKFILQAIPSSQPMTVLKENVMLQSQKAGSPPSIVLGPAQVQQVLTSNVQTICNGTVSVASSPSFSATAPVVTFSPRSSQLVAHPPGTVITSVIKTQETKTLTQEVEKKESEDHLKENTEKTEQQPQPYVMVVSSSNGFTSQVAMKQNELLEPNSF
SPIB, sequence (Q01892 whole entry): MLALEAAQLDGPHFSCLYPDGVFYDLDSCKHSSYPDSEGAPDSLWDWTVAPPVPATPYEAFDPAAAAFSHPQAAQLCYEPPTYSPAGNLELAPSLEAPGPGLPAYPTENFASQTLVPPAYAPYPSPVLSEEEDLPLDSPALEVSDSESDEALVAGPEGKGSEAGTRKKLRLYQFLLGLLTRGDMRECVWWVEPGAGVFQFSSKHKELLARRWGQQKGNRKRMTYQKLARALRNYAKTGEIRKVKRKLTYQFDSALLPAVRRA

In the case of GCCTAA, the binding signal is 1.22 fold enrichment (6-mer frequency, TF over GST control) in experiment [1]; 1.17 fold enrichment (6-mer frequency, TF over GST control) in experiment [2]; 1.14 fold enrichment (6-mer frequency, TF over GST control) in experiment [3]; 1.24 fold enrichment (6-mer frequency, TF over GST control) in [4]; 1.22 fold enrichment (6-mer frequency, TF over GST control) in [5]; 1.28 fold enrichment (6-mer frequency, TF over GST control) in experiment [6]. Besides, the binding signal in experiment [7] is 1.11 fold enrichment (6-mer frequency, TF over GST control); in experiment [8], 1.23 fold enrichment (6-mer frequency, TF over GST control); in experiment [9], 1.19 fold enrichment (6-mer frequency, TF over GST control).
With AAATCA, the binding signal in experiment [1] was 1.12 fold enrichment (6-mer frequency, TF over GST control); in experiment [2], 1.19 fold enrichment (6-mer frequency, TF over GST control); in [3], 1.19 fold enrichment (6-mer frequency, TF over GST control); in experiment [4], 1.18 fold enrichment (6-mer frequency, TF over GST control); in experiment [5], 1.21 fold enrichment (6-mer frequency, TF over GST control); in experiment [6] it was 1.25 fold enrichment (6-mer frequency, TF over GST control). Besides, the binding signal in experiment [7] is 1.26 fold enrichment (6-mer frequency, TF over GST control); in experiment [8], 1.2 fold enrichment (6-mer frequency, TF over GST control); in experiment [9], 1.18 fold enrichment (6-mer frequency, TF over GST control).
In the case of TATCTC, the binding signal in experiment [1] was 1.19 fold enrichment (6-mer frequency, TF over GST control); in [2] it was 1.32 fold enrichment (6-mer frequency, TF over GST control); in [3], 1.39 fold enrichment (6-mer frequency, TF over GST control); in experiment [4], 1.18 fold enrichment (6-mer frequency, TF over GST control); in experiment [5], 1.29 fold enrichment (6-mer frequency, TF over GST control); in experiment [6], 1.35 fold enrichment (6-mer frequency, TF over GST control). For the same sequence, the binding signal in experiment [7] is 1.15 fold enrichment (6-mer frequency, TF over GST control); in experiment [8] it was 1.38 fold enrichment (6-mer frequency, TF over GST control); in experiment [9] it was 1.25 fold enrichment (6-mer frequency, TF over GST control).
For TCTTCG, the binding signal in experiment [1] is 1.45 fold enrichment (6-mer frequency, TF over GST control); in experiment [2], 1.49 fold enrichment (6-mer frequency, TF over GST control); in [3], 1.45 fold enrichment (6-mer frequency, TF over GST control); in experiment [4], 1.41 fold enrichment (6-mer frequency, TF over GST control); in experiment [5] it was 1.51 fold enrichment (6-mer frequency, TF over GST control); in experiment [6], 1.31 fold enrichment (6-mer frequency, TF over GST control). The binding signal is 1.47 fold enrichment (6-mer frequency, TF over GST control) in experiment [7]; 1.57 fold enrichment (6-mer frequency, TF over GST control) in [8]; 1.49 fold enrichment (6-mer frequency, TF over GST control) in experiment [9].
As for TACCAT, the binding signal is 1.22 fold enrichment (6-mer frequency, TF over GST control) in experiment [1]; 1.09 fold enrichment (6-mer frequency, TF over GST control) in [2]; 1.19 fold enrichment (6-mer frequency, TF over GST control) in experiment [3]; 1.17 fold enrichment (6-mer frequency, TF over GST control) in [4]; 1.23 fold enrichment (6-mer frequency, TF over GST control) in experiment [5]; 1.11 fold enrichment (6-mer frequency, TF over GST control) in experiment [6]. For the same sequence, the binding signal is 1.15 fold enrichment (6-mer frequency, TF over GST control) in [7]; 1.21 fold enrichment (6-mer frequency, TF over GST control) in experiment [8]; 1.21 fold enrichment (6-mer frequency, TF over GST control) in experiment [9].
As to CAAGAT, the binding signal in experiment [1] was 1.04 fold enrichment (6-mer frequency, TF over GST control); in [2], 1.04 fold enrichment (6-mer frequency, TF over GST control); in [3], 1.17 fold enrichment (6-mer frequency, TF over GST control); in experiment [4] it was 1.05 fold enrichment (6-mer frequency, TF over GST control); in experiment [5] it was 1.06 fold enrichment (6-mer frequency, TF over GST control); in experiment [6] it was 1.04 fold enrichment (6-mer frequency, TF over GST control). For the same sequence, the binding signal is 1.01 fold enrichment (6-mer frequency, TF over GST control) in experiment [7]; 1.01 fold enrichment (6-mer frequency, TF over GST control) in [8]; 1.14 fold enrichment (6-mer frequency, TF over GST control) in experiment [9].
As for TTCTGC, the binding signal in experiment [1] was 1.54 fold enrichment (6-mer frequency, TF over GST control); in experiment [2], 1.49 fold enrichment (6-mer frequency, TF over GST control); in experiment [3], 1.4 fold enrichment (6-mer frequency, TF over GST control); in experiment [4], 1.32 fold enrichment (6-mer frequency, TF over GST control); in experiment [5] it was 1.52 fold enrichment (6-mer frequency, TF over GST control); in experiment [6], 1.46 fold enrichment (6-mer frequency, TF over GST control). Also, the binding signal was 1.5 fold enrichment (6-mer frequency, TF over GST control) in experiment [7]; 1.34 fold enrichment (6-mer frequency, TF over GST control) in [8]; 1.39 fold enrichment (6-mer frequency, TF over GST control) in experiment [9].
